Screening results deposited in PubChem BioAssay by The Scripps Research Institute Molecular Screening Center.
Only some compounds are listed: those with a hit (about 1.6% of all), similar ones and a draw of the others.
OPRM1-OPRD1 inv = inverse agonists of MOR-DOR heterodimerization, primary screen, cell-based, luminescence; inhibition, % at 9.3 µM; Mu-type opioid receptor (Homo sapiens) + Delta-type opioid receptor (Homo sapiens), …; actives 0.21% (n = 340,000); cell-based MOR-DOR heterodimer luminescence, inverse agonism; in the data active = inhibition above about 22%, passing the limit was not always enough;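 also: 0% = cells with DMSO and 100% = wells without cells with DMSO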
HTR5A inv ag = HTR5A inverse agonists in luminescence cell assay, primary screen, counter-screen for OPRM1-OPRD1 heterodimer inverse agonist project, full-deck HTS; 5-hydroxytryptamine receptor 5A (Homo sapiens), P47898; HTR5A cell line, inverse agonism; inhibition, % at 9.3 µM; actives 0.083% (n = 340,000); AID 504634, 2011; in the data active = inhibition mostly above about 23%, no sharp cut-off; inactive = mostly below about 18%;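 also: 0% = cells with DMSO and 100% = no-cell wells with DMSO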
Target sequence (P47898 whole entry, looked up): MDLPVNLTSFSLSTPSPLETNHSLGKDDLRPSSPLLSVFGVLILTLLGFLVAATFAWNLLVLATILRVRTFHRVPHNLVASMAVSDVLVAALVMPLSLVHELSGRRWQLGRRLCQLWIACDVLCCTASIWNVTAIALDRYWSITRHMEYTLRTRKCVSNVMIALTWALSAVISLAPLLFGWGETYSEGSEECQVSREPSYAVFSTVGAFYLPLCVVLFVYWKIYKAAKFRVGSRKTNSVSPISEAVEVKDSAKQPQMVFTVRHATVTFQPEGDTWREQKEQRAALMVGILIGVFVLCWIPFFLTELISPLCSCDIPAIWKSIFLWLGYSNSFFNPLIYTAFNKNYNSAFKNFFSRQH
HTR5A ag = HTR5A agonists in luminescence cell assay, primary screen, counter-screen for OPRM1-OPRD1 heterodimer agonist project, full-deck HTS; activation, % at 9.3 µM; 5-hydroxytryptamine receptor 5A (Homo sapiens), P47898; cell-based; actives 0.61% (n = 340,000); in the data active = activation mostly above about 9.5%, no sharp cut-off; inactive = mostly below about 7.6%;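 also: 0% = cells with vehicle only and 100% = reference agonist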
MOR-DOR ag = agonists of OPRM1-OPRD1 heterodimerization, primary screen, cell-based, luminescence. cells. activation, % at 9.3 µM. actives 0.3% (n = 340,000). AID 504326, 2011; in the data active = activation above about 18%;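 also: 0% = vehicle-treated cells and 100% = reference agonist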
HTR2A ag = mouse Htr2a agonists via beta-arrestin recruitment, primary screen, cell-based, luminescence; actives 0.66% (n = 360,000); CHO-K1 mHTR2A beta-arrestin complementation; percent of 30 µM serotonin response; 5-hydroxytryptamine receptor 2A (Mus musculus), P35363; activation, % at 7.6 µM; AID 624169, 2012;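 active = activation above a run cutoff, the mean activation of all tested compounds plus 3 SD, cut at about 14% in these data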;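 also: 0% = plate median of compound wells and 100% = 30 µM serotonin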
MOR ag counter = OPRM1 agonists via beta-arrestin recruitment, confirmation, counter-screen for mouse HTR2A agonist project, cell-based, luminescence, single concentration; actives 5.3% (n = 2,300); U2OS OPRM1 beta-arrestin PathHunter; DMSO 0%, DAMGO 9.3 µM 100%; AID 624380, 2012; activation, % at 9.3 µM; shares compounds with HTR2A ag;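 active = mean activation above the mean of DMSO-only wells plus 3 SD, cut at about 0.5% in these data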
m5-HT2A ag conf = mouse HTR2A agonists, beta-arrestin recruitment, confirmation, cell-based, luminescence, CHO-K1 PathHunter, triplicate. shares compounds with HTR2A ag. DMSO 0%, 30 µM serotonin 100%. activation, % at 7.6 µM. actives 19% (n = 2,300);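 active = mean activation across triplicates above the hit threshold derived in the original primary screen, cut at about 15% in these data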
* = called active by the depositor; · = no result given.

SMILES | OPRM1-OPRD1 inv | HTR5A inv ag | HTR5A ag | MOR-DOR ag | HTR2A ag | MOR ag counter | m5-HT2A ag conf
O=C(Nc1ccccn1)c1ccc(CN(c2ccccc2)S(=O)(=O)c2ccccc2)cc1 | 11.1 | -2.4 | 1.4 | -2.4 | -6.0 | · | ·
Cc1cc(C(=O)NNC(=O)C(C)NS(=O)(=O)c2ccccc2F)c(C)o1 (stereo not drawn) | 3.6 | 6.7 | 1.3 | -0.9 | 0.8 | · | ·
CN1CCN(NC(=O)Nc2ccc(F)cc2)CC1 | 14.1 | 21.8 | 0.6 | -2.7 | 14.5* | -0.7 | -1.6
O=C(Nc1ccc(Cl)cn1)c1ccc2ccccc2n1 | 6.2 | -13.3 | 3.1 | -1.5 | -1.4 | · | ·
CC(=O)Nc1ccc(C(=O)N/C(=C/c2ccccc2)C(=O)Nc2cccc(C(=O)O)c2)cc1 | 3.5 | -2.3 | 0.9 | -0.6 | 1.3 | · | ·
CC(C)(C)c1csc(NNC(=O)c2ccc(Br)cc2)n1 | -9.8 | -2.0 | 0.8 | 2.1 | 2.0 | · | ·
O=S1(=O)CC(N2CCN(Cc3ccccc3F)CC2)CN1Cc1cn(Cc2ccc(F)cc2)nn1 (stereo not drawn) | · | · | · | · | 10.5 | · | ·
CC(=O)c1ccc(OCC(O)CN2CCN(c3ccccn3)CC2)cc1 (stereo not drawn) | · | · | · | · | 37.2* | -0.7 | 92.5*
CC(C)(C)Nc1ncnc2sc(-c3ccccc3)cc12 | -61.4 | -10.7 | 3.0 | 13.6 | 23.0* | 0.5* | 5.2
CN(C)c1ccc(C(C(=O)NCc2ccccc2)N(Cc2cccnc2)C(=O)c2snc(C(N)=O)c2N)cc1 (stereo not drawn) | -1.3 | 1.8 | -0.7 | 0.2 | 18.6* | -0.6 | -1.4
CC(C)Nc1nc(NC(C)C)nc(Oc2ccc(=O)n(C)n2)n1 | -7.3 | -4.9 | 1.9 | 1.3 | 4.8 | · | ·
Cc1nc(/C(N)=N/OC(=O)c2c(-c3ccccc3Cl)noc2C)cs1 | -13.9 | -1.0 | 6.9 | 2.7 | -2.8 | · | ·
CCOC(=O)C1CCN(C(c2ccccn2)c2c(C)[nH]c3ccccc23)CC1 (stereo not drawn) | -11.6 | 0.5 | 1.7 | 1.9 | 7.2 | · | ·
C=CCN=C1CCCc2c1[nH]c1ccc(C)cc21 | 7.2 | -19.4 | 1.2 | -1.4 | 0.6 | · | ·
Cc1cc(Cl)ccc1OC(C)C(=O)NC(C)C1CCCO1 (stereo not drawn) | 3.3 | -19.1 | 5.2 | -0.6 | 15.8* | -0.3 | -3.1
O=C(c1ccco1)N1CCN(Cc2c(Cl)cccc2Cl)CC1 | 17.6 | -2.0 | 0.7 | -3.4 | -0.9 | · | ·
O=C(COc1ccc(Cl)cc1)NCCS(=O)(=O)N1CCN(c2ccccc2F)CC1 | -4.5 | -1.3 | 1.2 | 0.9 | 16.2* | -0.2 | 1.8
CCN(C(=O)COC(=O)/C=C/c1c(C)nn(-c2ccccc2)c1C)c1c(N)n(Cc2ccccc2)c(=O)[nH]c1=O | 7.7 | -19.1 | 0.6 | -2.1 | 18.4* | -0.7 | -3.5
COc1ccccc1NS(=O)(=O)c1cccc(C(=O)NNC(=O)c2ccc(O)c(Cl)c2)c1 | 11.4 | 17.3 | -6.4 | -2.2 | 15.8* | -0.5 | -3.0
Cc1cc(OC(C)C(=O)NCC2CCCO2)cc(C)c1Cl (stereo not drawn) | 17.0 | -11.3 | 10.7* | -3.3 | 14.6* | -0.6 | -3.5
N/C(=N\OC(=O)c1ccccc1Cl)c1cccc([N+](=O)[O-])c1 | -27.5 | -4.5 | 1.2 | 5.6 | 14.6* | 0.4 | -6.2
O=C(CCCN1C(=O)CSc2ncccc21)N1CCN(Cc2ccccc2)CC1 | 3.1 | -4.5 | 1.5 | -0.6 | 107.3* | -0.7 | -4.6
Cc1noc(C)c1CSCC(=O)N(C)CC(=O)Nc1ccccc1Cl | 13.6 | 8.6 | 0.2 | -2.5 | 14.5* | -0.6 | -2.2
CCOC(=O)C1(CCCc2ccccc2)CCN(Cc2ccn[nH]2)CC1 | -13.9 | 7.8 | -2.9 | 1.9 | 14.8* | -0.5 | -5.4
Cc1ccc(C)c2[nH]c(=O)c(CN(CCN3CCCC3)C(=O)Nc3ccc(F)cc3)cc12 | 12.2 | 12.2 | -3.4 | -2.3 | 16.6* | -0.5 | 4.8
SMILES | OPRM1-OPRD1 inv | HTR5A inv ag | HTR5A ag | MOR-DOR ag | HTR2A ag | MOR ag counter | m5-HT2A ag conf
Cc1cnc(NC(=O)C2(c3ccccc3)CC2)s1 | -8.8 | -5.7 | -2.1 | 1.7 | 20.6* | -0.2 | -4.6
C#CC1(O)CCC2C3CCc4cc(O)cc(C)c4C3CCC21C (stereo not drawn) | 14.6 | 11.4 | -2.9 | -2.9 | -2.3 | · | ·
CCCCCCCCCS(=O)(=O)Nc1cc(C)ccn1 | 10.1 | -13.2 | 5.0 | -2.0 | 4.0 | · | ·
C#C[C@]1(O)CCC2C3CCC4=CC(=O)CC[C@@H]4C3CC[C@@]21C (stereo partly drawn) | 8.9 | 0.1 | 0.0 | -1.6 | 15.0* | -0.6 | 3.6
COc1ccc(/C=N/NC(=O)c2ccco2)cc1Cn1nc(C)cc1C | 11.9 | -19.4 | -2.0 | -1.9 | 9.1 | · | ·
CCOP(=O)(OCC)C(Nc1ccc(OC)cc1)c1ccco1 (stereo not drawn) | 5.0 | -5.3 | -2.4 | -1.0 | 18.8* | -0.5 | -3.3
C[C@]12CCC[C@H](O1)c1c(cc3c(c1O)C(=O)c1c(O)cc(O)cc1C3=O)O2 | -4.1 | 8.8 | 0.1 | 0.8 | 0.0 | · | ·
O=c1cc(C(F)(F)F)[nH]c2ccc(C(F)(F)F)cc12 | -31.8 | -26.6 | 8.2 | 6.1 | 26.2* | 0.0 | 4.7
O=C(Nc1ccccc1)N(CCCN1CCOCC1)Cc1cccs1 | 2.1 | 6.7 | -2.3 | -0.4 | -1.9 | · | ·
COc1cccc(C2N(c3cccc(Cl)c3)C(=O)C3CCCN32)c1OC (stereo not drawn) | -1.6 | 13.7 | -5.0 | 0.3 | 17.5* | -0.7 | 1.2
COc1ccc(C(=O)Nc2ccc(OC)c([N+](=O)[O-])c2)cc1Br | 10.0 | 11.7 | 0.6 | -2.0 | 24.2* | -0.5 | 13.8
CCOC1=C2CN(S(=O)(=O)c3ccc(C)cc3)[C@@H](c3cccs3)C[C@H]2[C@H]2C(=O)N(c3ccccc3)C(=O)[C@H]2C1 | · | · | · | · | 0.3 | · | ·
NC(=O)Cn1nc(C(F)(F)F)c2c1CCCC2 | 13.3 | -14.1 | 5.5 | -2.8 | 40.0* | -0.5 | -2.7
Cc1ccc(-c2n[nH]c(=O)c3ccccc23)cc1N | 6.0 | 21.2 | -6.9 | -1.2 | 3.5 | · | ·
CC(/C=N\N1CCN(Cc2ccc(C)cc2)CC1)=C\c1ccccc1 | -11.6 | -8.6 | 3.5 | 1.8 | -5.0 | · | ·
CC(=O)Nc1ccc(S(=O)(=O)N2CCN(C(=O)Cc3ccccc3)CC2)cc1 | 12.3 | 0.6 | 3.6 | -2.3 | 17.0* | -0.4 | -1.6
c1ccc(Cc2nnc(N3CCCCC3)c3ccccc23)cc1 | -1.8 | -8.8 | 3.1 | 0.3 | 8.8 | · | ·
